# Calb FLC: affects C. albicans growth with fluconazole. C. albicans CaCi-2 (fluconazole-resistant clinical isolate) + fluconazole, Alamar Blue growth, 48 h. growth inhibition, % (no concentration beside the values). hit rate 0.57% among 300,000;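 active = growth inhibition above about 58% in most replicates, limit read from the data, passing the limit was not always enough; inconclusive = exactly half the replicates above a set limit; inactive = most replicates below a set limit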;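 also: all wells also contain fluconazole at 8 µg/ml as a sub-toxic cotreatment; 0% = median of DMSO wells and 100% = median of geldanamycin control wells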
# tim10-1 inh: growth inhibitors of tim10-1 mutant yeast | S. cerevisiae tim10-1 ts strain growth, BacTiter-Glo, 24 h | hit rate 2.2% among 330,000 | AID 463190 | inhibition, % at 20 µM;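 active = inhibition of at least 40%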;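 also: mutant grown at 25 °C; 0% = DMSO wells with yeast and 100% = wells holding no yeast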
# SKKanGAS inh: SKKanGAS growth inhibition; S. pyogenes SKKanGAS, kanamycin growth, BacTiter-Glo, 6 h; inhibition, % at 7.5 µM; hit rate 1.3% among 300,000; AID 1662;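 active = mean replicate score, as percent of positive control median, at least 50; inconclusive = mean below 50 but one replicate at or above 50; inactive = mean and every replicate below 50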;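 also: strain carries kanamycin resistance gene driven by streptokinase promoter and grows in 40 µg/ml kanamycin; loss of luminescence reflects streptokinase promoter inhibition or plain growth inhibition; 0% = median of DMSO wells and 100% = positive control at its reference dose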
# PfHsp90 yeast 2: inhibits growth of yeast expressing Plasmodium falciparum Hsp90; S. cerevisiae expressing PfHsp90, BacTiter-Glo ATP, 48 h; yeast lacking PDR1 and PDR3 efflux regulators; inhibition, % at 9.4 µM; hit rate 0.32% among 310,000; AID 504621;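 active = every replicate shows inhibition above about 80%, whatever the replicate mean, limit read from the data; inconclusive = mean inhibition reaches the set limit but some replicate falls short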;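 also: 0% = DMSO neutral controls and 100% = 20 µM radicicol positive controls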
# TIM10 inh: inhibits growth of TIM10 yeast strain; S. cerevisiae TIM10 strain growth, BacTiter-Glo luminescence, 24 h; inhibition, % at 10 µM; hit rate 1.4% among 330,000;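 active = inhibition of 40% or more at the single tested concentration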;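 also: wild-type TIM10 isogenic control strain grown at permissive 25 °C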
# tim23-1 inh: inhibits growth of tim23-1 mutant yeast; S. cerevisiae tim23-1 growth, BacTiter-Glo luminescence, 24 h; hit rate 1.3% among 330,000; AID 463212; inhibition, % at 20 µM;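 active = growth inhibition of the mutant yeast at or above 50%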;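 also: temperature-sensitive mutant grown at 25 °C; plate controls were DMSO-treated mutant yeast for no effect and medium wells lacking yeast for full effect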
# Numbers without * were called inactive; ? = inconclusive; . = not tested or not shown; + = active, no number. A selection: hits, their analogues and other compounds. The true share with any hit is near 4.7%.
SMILES,Calb FLC,tim10-1 inh,SKKanGAS inh,PfHsp90 yeast 2,TIM10 inh,tim23-1 inh
COc1ccc(Nc2nccc(OC)c2C#N)cc1,-10,6,-6,-26,11,8
O=C(O)CN1C(=O)/C(=C\c2ccccc2OCc2ccc(F)cc2)SC1=S,-4,30,21,-14,13,28
O=C(O)COc1ccccc1/C=N/n1c(C2CCCCC2)n[nH]c1=S,-7,6,0,10,-2,-4
C/C(=N/NC(=O)c1cccc(N2CCCC2=O)c1)c1ccncc1,-5,3,-2,-4,13,-9
Cc1c(-c2ccccc2)c(-c2ccc(OCCN(C)C)cc2)n2ccccc12,.,.,.,-14,.,.
CC(C)(C)OC(=O)N1CCC(c2cc(=O)n3[nH]cc(C(=O)Nc4ccc(F)c(Cl)c4)c3n2)CC1,16,7,68*,-25,12,13
CC(c1nc2ccccc2n1Cc1ccccc1)N1CCCCC1 (stereo unspecified),-3,16,0,21,-2,2
O=C(NC1CCCCC1)c1sc(=S)n2c1[nH]c(=O)c1ccccc12,-9,39,60*,.,32,19
O=C(Nc1ccccc1F)c1ccc2ncsc2c1,105*,16,-2,-16,13,-4
COc1ccc(/C=C/C(=O)NC(=S)NNC(=O)c2cc(OC)c(OC)c(OC)c2)cc1,4,-6,101*,17,-7,3
COC(=O)CC1COc2ccccc2N1C(=O)c1ccc(Br)cc1 (stereo unspecified),3,16,-13,7,30,20
CC1C/C(=N/Nc2nc3ccccc3[nH]2)CC(C)(C)C1 (stereo unspecified),-27,38,60*,-9,27,6
CCOc1ccc2nc(NC(=O)c3ccccn3)sc2c1,-27,11,81*,21,16,0
O=C(NNC1=Nc2ccccc2SC1)c1ccc(Cl)cc1,-3,7,90*,-19,-14,-6
Cc1cnc(NC(=O)c2cc3c(C)nn(-c4ccccc4)c3s2)s1,16,21,107*,.,-7,-7
O=c1ccnc(SCCc2ccc([N+](=O)[O-])cc2)[nH]1,-7,16,5,18,-13,9
CCOc1ccc(S(=O)(=O)N(C)CC(=O)N2CCN(CC)CC2)cc1,4,-14,-1,11,2,5
CCSC1=NC(C)(C)C=C(/C=C/c2ccc(Cl)cc2Cl)N1,4,34,-5,3,4,36
CCOC(=O)C(=NC1CCS(=O)(=O)C1)NNc1ccc(Br)cc1 (stereo unspecified),112*,-73,-3,18,-45,-65
CC(C)=CCc1c2c(c(O)c3c(=O)c4c(oc13)-c1cc(O)c(O)cc1OC4C=C(C)C)C=CC(C)(C)O2 (stereo unspecified),89*,25,93*,.,-14,11
CC(=O)n1cc(/C=N/NC(=O)c2ccc(Cl)cc2)c2ccccc21,3,-11,-5,17,-10,17
Nc1ccc(C(=O)N2CCN(S(=O)(=O)c3ccc(Br)cc3)CC2)cc1[N+](=O)[O-],-12,18,1,-65,13,25
CCCc1nnc(NC(=S)Nc2ccccc2)s1,77*,13,19,5,-15,5
Cc1ccc(C)c(CN2CCCN(Cc3cc(C)ccc3C)S2(=O)=O)c1,-11,4,72*,13,3,11
NC(=O)N/N=C/c1ccc(OCc2cccc(Cl)c2)cc1,24,16,0,-10,-2,-2
SMILES,Calb FLC,tim10-1 inh,SKKanGAS inh,PfHsp90 yeast 2,TIM10 inh,tim23-1 inh
Cc1ccc(C)c(Oc2ncnc(N)c2[N+](=O)[O-])c1,-7,18,-16,-8,22,29
Cc1nnc2c(Oc3ccccc3)nc3ccccc3n12,-1,11,3,-3,1,3
O=S(=O)(NC1CCSc2ccccc21)c1ccc(Cl)nc1 (stereo unspecified),-1,21,2,-27,-5,21
COc1ccc(CN2CC(C(=O)NCCCN3CCCC(C)C3)CC2=O)cc1 (stereo unspecified),0,-4,-3,1,-3,-7
COc1ccc(/C=N/Nc2cc(C)nc(-n3nc(C)cc3C)n2)c(OC)c1,16,7,103*,-22,4,2
CCCCc1ccc(CC(=O)Nc2cc(S(=O)(=O)N3CCOCC3)ccc2O)cc1,.,-15,.,-22,9,0
COc1cc(C#Cc2c(-c3cncn3C)n(C)c3ccc(-c4ccc(OC)nc4)cc23)cc(OC)c1,.,24,.,+,5,25
Cc1ccc(Nc2nc3ccccc3[nH]2)nc1,-7,14,66*,.,4,-78
OC1COCOC1C(O)C1OCOCC1O (stereo unspecified),.,.,.,5,.,.
COc1ccc(C2CC(c3cccs3)=NN2C(=O)CSc2nc3c(cnn3-c3ccccc3)c(=O)[nH]2)cc1 (stereo unspecified),9,-16,64*,5,-12,0
Cc1ccc2c(c1)C1(OCCCO1)C(=O)N2,1,-4,-6,-22,-6,6
Cc1ccc(C)c(C(=O)Cn2c(NCCO)nc3ccccc32)c1,-8,19,-1,4,-3,23
Cc1ccc2nc(/N=C(\N)NC(=O)NC3CCCCC3)nc(C)c2c1,1,-10,53*,11,12,22
COc1cc(OC)cc(C(=O)NC2CCN(Cc3nnnn3Cc3ccc(F)cc3)CC2)c1,116*,5,2,-6,6,4
O=C(/C=C\c1ccccc1[N+](=O)[O-])Nc1ccccc1,38,-28,2,10,-11,4
CC(C)c1ccc(NC2CCCN(C(=O)c3cccs3)C2)cc1 (stereo unspecified),4,26,-1,-151,17,24
COc1ccc(-c2nnc3n(CCc4ccccc4)c(=O)c4ccccc4n23)c(OC)c1,9,19,7,107*,26,-2
N/C(=N\OC(=O)COc1ccc(Br)cc1)c1cccc([N+](=O)[O-])c1,4,1,1,-3,-12,6
O=C(Nc1nc2ccccc2n1CCN1CCCCC1)c1ccco1,0,-16,-5,2,-4,2
